Measurements from PubChem BioAssay (NCI).
This is part of a sample that, as a whole, favours compounds with a hit. Of some 83,000 tested, about 20% had one in any assay.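 96-well plates, one dose, 48 hours. Percent growth reported; active if below 10.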 Values without a mark were called inactive. The source made the active and inactive calls.

Key:
Assay in all cases: NCI-60 one-dose screen, 48 h (100 = growth as untreated, 0 = no growth, -100 = all killed)
Details in all cases: 10 µM unless noted
[1] = test system: DU-145 prostate
[2] = test system: K-562 leukemia
[3] = test system: MALME-3M melanoma
[4] = test system: MDA-MB-231 breast
[5] = test system: RXF 393 renal
[6] = test system: SF-268 CNS
[7] = test system: SF-295 CNS
[8] = test system: SF-539 CNS
[9] = test system: UACC-257 melanoma
[10] = test system: M14 melanoma

With `COc1cc(-c2nc3sc4c(c3c(=O)[nH]2)CCCCCC4)cc(OC)c1OC` as the compound, how does the growth [1] read?
Its growth is 12.1%.

And the growth [2]?
The growth was 5.92% (active).

And the growth [3]?
The growth was 25.6%.

What about the growth [4] of the same compound?
Its growth is 7.21% (active).

What about the growth [5] of the same compound?
Its growth is 0.561% (active).

And the growth [6]?
Its growth is 27.2%.

What about the growth [7] of the same compound?
The growth was 13.7%.

And the growth [8]?
Its growth is -5.36% (active).

What about the growth [9] of the same compound?
Its growth is 63.7%.

What about the growth [10] of the same compound?
Its growth is 23.1%.

For `OC(c1cc(-c2cccc(Cl)c2)nc2ccccc12)C1CCCCN1` (stereo not given), which growth [1] is on record?
The growth was -33.8% (active).

What about the growth [2] of the same compound?
Its growth is -47.2% (active).

And the growth [3]?
The growth was -69.6% (active).

What about the growth [4] of the same compound?
The growth was -6.36% (active).

What about the growth [5] of the same compound?
Its growth is -46.4% (active).

What about the growth [6] of the same compound?
The growth was 21.4%.

And the growth [7]?
Its growth is -47.5% (active).

What about the growth [8] of the same compound?
The growth was -52.9% (active).

What about the growth [9] of the same compound?
Its growth is -91.9% (active).

And the growth [10]?
The growth was -81.5% (active).

With `N#Cc1c(NC(=O)c2ccco2)[n+]([O-])c2cc(Cl)c(Cl)cc2[n+]1[O-]` as the compound, how does the growth [1] read?
The growth was 103%.

What about the growth [2] of the same compound?
The growth was 96.4%.

What about the growth [3] of the same compound?
The growth was 123%.

What about the growth [4] of the same compound?
The growth was 93.9%.

And the growth [5]?
Its growth is 91.3%.

And the growth [6]?
Its growth is 114%.

What about the growth [7] of the same compound?
The growth was 135%.

What about the growth [8] of the same compound?
Its growth is 90.4%.

And the growth [9]?
Its growth is 99.3%.

And the growth [10]?
Its growth is 142%.

`COc1ccc(C(=O)/C=C/c2cccc(Nc3ccnc4cc(Cl)ccc34)c2)cc1` was tested. Which growth [1] did it give?
The growth was 37%.

What about the growth [2] of the same compound?
The growth was 21%.

And the growth [3]?
Its growth is 44%.

What about the growth [4] of the same compound?
The growth was 13.7%.

And the growth [5]?
The growth was 41.7%.

And the growth [6]?
The growth was 39%.

And the growth [7]?
The growth was 30.6%.

And the growth [8]?
The growth was 28.4%.

And the growth [9]?
Its growth is 37.8%.

And the growth [10]?
Its growth is 23.2%.

How did the growth [1] turn out when `O=C(Nc1ccccc1OC(=O)c1ccccc1)c1ccccc1` was run?
The growth was 112%.

What about the growth [2] of the same compound?
Its growth is 25.2%.

What about the growth [3] of the same compound?
The growth was 93.9%.

And the growth [4]?
Its growth is 56.1%.

What about the growth [5] of the same compound?
Its growth is 121%.

What about the growth [6] of the same compound?
The growth was 47.3%.

And the growth [7]?
Its growth is 109%.

What about the growth [8] of the same compound?
The growth was 95.7%.

And the growth [9]?
The growth was 63.8%.

And the growth [10]?
Its growth is 102%.

With `COc1cnc2c(c1)C(=O)c1c-2n(CCCN2CCC(O)CC2)c(=O)c2cc(F)ccc12` as the compound, how does the growth [1] read?
The growth was -8.46% (active).

What about the growth [2] of the same compound?
The growth was -0.117% (active).

And the growth [3]?
The growth was -61.9% (active).

And the growth [4]?
Its growth is 19.9%.

And the growth [5]?
The growth was -43.1% (active).

And the growth [6]?
The growth was 9.51% (active).

And the growth [7]?
The growth was -20.7% (active).

And the growth [8]?
Its growth is -17.1% (active).

What about the growth [9] of the same compound?
The growth was -16.3% (active).

What about the growth [10] of the same compound?
The growth was -22.4% (active).

What does the source list for `Cc1ccc(C(=O)Cc2ccccc2)c(O)c1`?
growth [1]: 101%; growth [2]: 98.8%; growth [3]: 115%; growth [4]: 103%; growth [5]: 115%; growth [6]: 97.6%; growth [7]: 107%; growth [8]: 102%; growth [9]: 108%; growth [10]: 110%

For `CCN(CC)CCSc1ncnc2c1cnn2-c1ccc(S(N)(=O)=O)cc1`, which growth [1] is on record?
Its growth is 97%.

And the growth [2]?
The growth was 63.2%.

And the growth [3]?
The growth was 69.1%.

And the growth [4]?
The growth was 93.3%.

What about the growth [5] of the same compound?
The growth was 34.2%.

What about the growth [6] of the same compound?
The growth was 105%.

And the growth [7]?
The growth was 54.5%.

What about the growth [8] of the same compound?
The growth was 94.4%.

And the growth [9]?
Its growth is 65.5%.

And the growth [10]?
Its growth is 98.6%.

`CCCCCN1C(=O)CCC1=O` was tested. Which growth [1] did it give?
Its growth is 101%.

What about the growth [2] of the same compound?
The growth was 114%.

What about the growth [3] of the same compound?
The growth was 90.3%.

And the growth [4]?
Its growth is 109%.

And the growth [5]?
Its growth is 122%.

And the growth [6]?
The growth was 93.3%.

And the growth [7]?
The growth was 101%.

And the growth [8]?
Its growth is 102%.

And the growth [9]?
Its growth is 99.4%.

And the growth [10]?
Its growth is 107%.

How did the growth [1] turn out when `O=C1CNc2cc(Cl)ccc2N1` was run?
Its growth is 121%.

And the growth [2]?
The growth was 104%.

What about the growth [3] of the same compound?
The growth was 104%.

And the growth [4]?
Its growth is 98.3%.

What about the growth [5] of the same compound?
The growth was 101%.

And the growth [6]?
The growth was 103%.

What about the growth [7] of the same compound?
Its growth is 105%.

And the growth [8]?
The growth was 106%.

And the growth [9]?
The growth was 113%.

What about the growth [10] of the same compound?
Its growth is 114%.

With `CCN1CCN(c2nc(NNC(=O)Cc3ccccc3)nc(N3CCN(C(c4ccccc4)c4ccccc4)CC3)n2)CC1` as the compound, how does the growth [1] read?
Its growth is 63.5%.

And the growth [2]?
The growth was 2.28% (active).

And the growth [3]?
The growth was 77%.

What about the growth [4] of the same compound?
The growth was 82.7%.

What about the growth [5] of the same compound?
The growth was 66.6%.

And the growth [6]?
The growth was 82%.

And the growth [7]?
The growth was 68.3%.

And the growth [8]?
Its growth is 86.8%.

And the growth [9]?
Its growth is -51.5% (active).

What about the growth [10] of the same compound?
The growth was -68.2% (active).

For `Cn1cnc([N+](=O)[O-])c1Sc1nc(N)nc2nc[nH]c12`, which growth [1] is on record?
The growth was 25.7%.

And the growth [2]?
Its growth is 4.56% (active).

What about the growth [3] of the same compound?
Its growth is 68.8%.

And the growth [4]?
The growth was 29.6%.

What about the growth [5] of the same compound?
Its growth is 44.8%.

What about the growth [6] of the same compound?
The growth was 29%.

And the growth [7]?
The growth was -2.69% (active).

And the growth [8]?
The growth was 16.4%.

And the growth [9]?
The growth was 45.3%.

What about the growth [10] of the same compound?
The growth was 14.4%.
